According to PubChem BioAssay (NCATS):
Results filed as inconclusive are left out. A number with no mark means an inactive call. The call rests on the fitted dose curve; in most records, active means well fitted inhibition curve with a large enough effect; inconclusive means small, poorly fitted or top-dose-only effect; inactive means no such curve, though single readings can be large or run the other way.

Each compound was assayed against Retinaldehyde dehydrogenase 3 (Homo sapiens) (UniProt P47895) (assay: qHTS for Inhibitors of the Aldehyde Dehydrogenase Family (ALDH1A3) Primary screen (AID 2061315;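 further: plate controls were DMSO vehicle for no effect and reference inhibitor for full effect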)). Settings: ALDH inhibition qHTS; series mostly up to 56 µM; activity change, negative = inhibition: at the top concentration.
For `CCCn1c(-c2ccc(F)cc2)nc2c(NC3CC4CCC(C3)N4C)nc(C)nc21` (stereo not given), the “activity change, negative = inhibition” value was 3.17%. `Cc1ccc(C(C)c2ccc(=O)n(CC(=O)NCCc3ccccc3)n2)cc1` (stereo not given) was tested, and the “activity change, negative = inhibition” value was -0.85%. With `CCCn1c(C)nc2c(NCCCN(CC)CC)nc(C)nc21` the “activity change, negative = inhibition” value was 1.13%. `COc1ccc(CN2C(=O)c3ccccc3NC2c2ccc(OC)c(COc3c(C)cc(NC(C)=O)cc3C)c2)cc1` (stereo not given) was tested, and the “activity change, negative = inhibition” value was -2.82%. In the case of `O=C(Nc1ccc(Cl)c(Cl)c1)Nc1nnc(-c2ccc(F)cc2)s1`, the “activity change, negative = inhibition” value is reported as 2.14%. With `Cc1ccc(S(=O)(=O)Nc2ccccc2C(=O)Nc2nc(-c3ccccc3)c(Br)s2)cc1` the “activity change, negative = inhibition” value was -1.8%. In the case of `O=C(c1ccc2c(c1)ncn2-c1ccc(C(F)(F)F)cc1)N1CCCCC1`, the “activity change, negative = inhibition” value is reported as -25%. In the case of `O=C1c2ccccc2C(=O)N1Cc1ccccc1`, the “activity change, negative = inhibition” value is reported as 17.7%. With `N#CN1CCC(NC(=O)c2ccc(C(F)(F)F)cc2)CC1` the “activity change, negative = inhibition” value was 3.66%. With `Brc1ccc(-c2csc(N3CCOCC3)n2)cc1` the “activity change, negative = inhibition” value was -1.44%. With `Cc1ccc(CN(C)c2ncnc3ccc(-c4ccc(C(=O)O)o4)cc23)o1` the “activity change, negative = inhibition” value was 0.39%. For `NC(=O)c1c(-c2ccccc2)no[n+]1[O-]`, the “activity change, negative = inhibition” value was 9.65%. In the case of `COC(=O)N[C@H](C(=O)N1[C@@H]2CC[C@@H](C2)[C@H]1c1nc2ccc(-c3ccc4c(c3)C(F)(F)c3cc(-c5cnc([C@@H]6CCC7(CC7)N6C(=O)[C@@H](NC(=O)OC)C(C)C)[nH]5)ccc3-4)cc2[nH]1)C(C)C`, the “activity change, negative = inhibition” value is reported as 6.65% [at 28 µM]. In the case of `N#Cc1c(Cl)cccc1Oc1ccc([S+](=O)([O-])N2CCN([S+](=O)([O-])c3c(F)cccc3F)CC2)cc1`, the “activity change, negative = inhibition” value is reported as -6.3%. For `Cc1cccc(-n2cnc3cc(C(=O)N4CCCC(C(C)C)C4)ccc32)c1` (stereo not given), the “activity change, negative = inhibition” value was 0.903%. For `O=C(CCc1ccccc1)Nc1cccc([S+](=O)([O-])Nc2ccccc2F)c1`, the “activity change, negative = inhibition” value was 8.77%. In the case of `O=C(O)CC(=O)OC[C@H]1O[C@@H](Oc2ccc3c(c2)OC[C@H]2c4cc5c(cc4O[C@@H]32)OCO5)[C@H](O)[C@@H](O)[C@@H]1O`, the “activity change, negative = inhibition” value is reported as 1.56% [at 28 µM]. For `CC1(C)CC(C(=O)Nc2ccc([S+](=O)([O-])Nc3nccs3)cc2)C1`, the “activity change, negative = inhibition” value was 8.31%. Compound `CC(=O)O[C@@H]1C[C@]2(C)[C@@]3(CCC4[C@@]5(C)CC[C@H](O[C@@H]6O[C@H](C(=O)O)[C@@H](O)[C@H](O[C@@H]7O[C@H](CO)[C@H](O)[C@H](O)[C@H]7O[C@@H]7O[C@@H](C)[C@H](O)[C@@H](O)[C@H]7O[C@@H]7OC[C@](O)(CO)[C@H]7O)[C@H]6O[C@@H]6O[C@H](CO)[C@H](O)[C@H](O)[C@H]6O)C(C)(C)C5CC[C@]42C)O[C@@H](O)[C@]12C3CC(C)(C)[C@@H](OC(=O)/C=C/c1ccc(O)c(O)c1)[C@@H]2OC(=O)/C=C/c1ccccc1` (stereo not given in full) has an activity change, negative = inhibition of 17.4% [at 11.2 µM]. With `CCCCC1CCC(C(=O)Nc2ccc(S(=O)(=O)Nc3nccs3)cc2)CC1` (stereo not given) the “activity change, negative = inhibition” value was 20.7%. With `Cc1c(C(=O)NCC2CCCO2)[nH]c2c1C(=O)CC(c1ccco1)C2` (stereo not given) the “activity change, negative = inhibition” value was -9.63%. `Cc1ccc(OC2=NS(=O)(=O)c3ccccc32)cc1` was tested, and the “activity change, negative = inhibition” value was -9.3%. For `Cc1cc(Nc2nc(-c3ccccc3)nc3ccccc23)n[nH]1`, the “activity change, negative = inhibition” value was 2.42%. `CNc1oc(-c2cccs2)nc1C#N` was tested, and the “activity change, negative = inhibition” value was -2.18%. With `O=C(Nc1ccc(N2CCOCC2)c(C(F)(F)F)c1)Nc1nnc(-c2ccncc2)s1` the “activity change, negative = inhibition” value was -2.49%. With `Cc1cc(NC(=S)N2CCN(c3cccc(C(F)(F)F)c3)CC2)nc2ccccc12` the “activity change, negative = inhibition” value was 9.11%. In the case of `COc1ccc(-c2nnc3n2N=C(c2ccc(OC)cc2OC)CS3)cc1`, the “activity change, negative = inhibition” value is reported as 5.36%. With `O=S(=O)(Nc1nccs1)c1ccc(NCc2cccc(Cl)c2O)cc1` the “activity change, negative = inhibition” value was 3.64%. With `COc1ccc(/C=C2/C(=O)Nc3ccccc32)cc1O` the “activity change, negative = inhibition” value was -8.82%. With `COc1ccc(-c2nc3ccccc3c(=O)n2Cc2ccccc2)cc1COc1ccc(NC(C)=O)cc1` the “activity change, negative = inhibition” value was 11.9%. In the case of `Cc1ccc(OCCn2c(CCNC(=O)NC3CCCCC3)nc3ccccc32)cc1`, the “activity change, negative = inhibition” value is reported as 0.809%. With `C[C@@H]1COCCN1c1cc(C2(S(C)(=O)=O)CC2)nc(-c2cccc3[nH]ccc23)n1` the “activity change, negative = inhibition” value was 1.59%. `O=C(O)c1ccnc2c(O)cccc12` was tested, and the “activity change, negative = inhibition” value was 17.9%. In the case of `Cc1ccc(C2N=C(Nc3nc4ccccc4o3)NC3=C2C(=O)CCC3)s1` (stereo not given), the “activity change, negative = inhibition” value is reported as -1.99%. For `Cc1nc(N2CCOCC2)c2nc(-c3ccccc3)n(CCCN3CCCCC3C)c2n1` (stereo not given), the “activity change, negative = inhibition” value was -0.319%. With `O=C(Nc1cc(C(F)(F)F)ccc1Cl)C(O)Cc1ccccc1` (stereo not given) the “activity change, negative = inhibition” value was 2.31%. For `Cc1c[nH]c2nccc(Oc3c(F)cc(Nc4cc(Cl)nc(N)n4)cc3F)c12`, the “activity change, negative = inhibition” value was 10.3%. For `Cc1nc(NC2CCCCC2)c2nc(-c3ccccc3)n(CCCN3CCCCC3C)c2n1` (stereo not given), the “activity change, negative = inhibition” value was 8.46%. In the case of `CCOc1ccc(CCNC(=O)c2csc(Br)n2)cc1OCC`, the “activity change, negative = inhibition” value is reported as -0.665%. With `O=C(Cn1cc(CNCc2ccccc2)nn1)Nc1cc(C(F)(F)F)ccc1Cl` the “activity change, negative = inhibition” value was 5.97%.
